Screening data as filed in PubChem BioAssay.
FLuc counter: inhibits or activates purified firefly luciferase, miR-21 counter-screen. Potency, µM (titrated, usually from 57.5 µM), inactives show at the top dose activity change, negative = inhibition, hits mostly inhibitors. 360,000 compounds, 6.9% hits. P08659. purified FLuc, Km substrates, luminescence inhibition;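 note: plate controls were vehicle for no effect and reference inhibitor for full effect; nearly all actives have a fitted effect of over 55% in size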
Target sequence (P08659 whole entry, looked up): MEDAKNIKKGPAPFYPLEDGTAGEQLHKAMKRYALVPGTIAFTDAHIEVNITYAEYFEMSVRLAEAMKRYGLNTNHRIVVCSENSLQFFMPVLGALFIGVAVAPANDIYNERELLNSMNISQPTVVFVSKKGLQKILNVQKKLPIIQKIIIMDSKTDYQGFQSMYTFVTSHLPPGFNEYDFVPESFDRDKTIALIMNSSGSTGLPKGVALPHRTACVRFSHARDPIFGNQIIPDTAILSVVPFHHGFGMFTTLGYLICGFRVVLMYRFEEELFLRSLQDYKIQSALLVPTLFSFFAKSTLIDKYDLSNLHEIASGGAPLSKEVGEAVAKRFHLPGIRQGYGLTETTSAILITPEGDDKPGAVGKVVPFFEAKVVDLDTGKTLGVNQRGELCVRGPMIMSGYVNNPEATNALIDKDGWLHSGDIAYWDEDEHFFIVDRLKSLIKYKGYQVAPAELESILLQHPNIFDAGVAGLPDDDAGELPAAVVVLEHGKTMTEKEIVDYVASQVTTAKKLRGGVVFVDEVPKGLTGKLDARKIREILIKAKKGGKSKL
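Purified P. pyralis luciferase (10nM final) with 10uM D-luciferin and 10uM ATP (Km levels) in 50mM Tris acetate pH 7.5, 10mM Mg acetate, 0.01% Tween-20, 0.05% BSA; qHTS 6-point titration, ~60 µM downward; luminescence read.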
SMN2 splice enh: increases expression of the SMN2 splice variant; HEK293 SMN2-luciferase splicing reporter, luminescence, 30-36 h; Potency, µM (series often up to 46.1 µM), for inactives: at the highest dose activity change, positive = activation, actives largely listed as activators; 210,000 compounds, 2.8% hits; note: % of control where 0% means no effect; nearly all actives have a fitted effect of over 55% in size
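HEK293 cells carry an SMN2 […]–luciferase reporter in which exon 7 inclusion puts luciferase in frame. Cells were plated 10-12 h before compound addition, then incubated 30-36 h at 37C. ONE-Glo luminescence was read; sodium butyrate at 4.5 mM final served as control.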
NPC1 promoter act: NPC1 promoter activation; AID 485313; Potency, µM (highest dose often 9.22 µM), for inactives: at the top dose activation, usual class: activators; Huh7 NPC1 promoter luciferase reporter, 24 h; 320,000 compounds, 2.4% hits; note: % of control where 0% means no effect; nearly all actives have a fitted effect of over 60% in size
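Luminescence read-out of NPC1 promoter-driven luciferase in stably transfected Huh7 cells; compounds delivered in DMSO and left 24 h at 37C, 5% CO2, qHTS titration format.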
ELG1 repair inh: ELG1-dependent DNA repair inhibition | 330,000 compounds, 2.3% hits | HEK293T ELG1-luciferase reporter, luminescence, 16 h; DNA damage induced by 5-fluorouridine | Potency, µM (series often up to 46.1 µM), without a hit: at the top dose activity change, negative = inhibition, actives largely listed as inhibitors | AID 504467; note: % is set by controls: 0 for no effect and ±100 for the full control effect; nearly all actives have a fitted effect of over 55% in size
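Cells (2,000 per well) received 5-fluorouridine plus test compound or DMSO and were incubated 16 hr at 37 °C, 5% CO2. Luciferase activity was read by luminescence 30 min after ONE-Glo addition; signal suppression marked inhibition of damage-induced ELG1 function.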
ELG1 genotox: induces genotoxicity in HEK293T cells with luciferase-tagged ELG1; HEK293T ELG1-luciferase reporter, luminescence, 16 h; Potency, µM (top dose mostly 46 µM), for inactives: top-dose activity change, positive = activation, actives largely listed as activators; 330,000 compounds, 1.3% hits; AID 504466; note: % of control where 0% means no effect; nearly all actives have a fitted effect of over 60% in size
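Reporter readout depends on ELG1 protein level, which increases with genetic stress. After 16 hr compound exposure at 37 °C, luciferase activity was quantified using ONE-Glo.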
Rab9 prom act: Rab9 promoter activation. Huh7 Rab9 promoter-luciferase reporter, luminescence, 24 h. Potency, µM (doses to about 9.22 µM), for inactives: at the top dose activation, negative = inhibition, actives largely listed as activators. 320,000 compounds, 2.8% hits. AID 485297; note: % of control where 0% means no effect; nearly all actives have a fitted effect of over 60% in size
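Steps: seed 1500 Huh7 Rab9-luc cells per well, rest 2 h at 37 °C; add compound in DMSO; incubate 24 h; add luciferase reagent, 10 min ambient; read luminescence.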
Numbers without * were called inactive; ? = inconclusive; · = not tested or not shown; ! = not active in a repeat; [ ] = remark or other dose. Only some compounds are listed: those with a hit (about 9.4% of all), similar ones and a draw of the others. Calls come from the whole dose curve; as a rule, active = well fitted curve in the direction sought with a large enough effect; inconclusive = small, poorly fitted or top-dose-only effect, or another doubt; inactive = no such curve, though single readings can be large; an effect the other way counts as inactive or inconclusive. Potency is the fitted concentration of half-maximal effect.

SMILES | FLuc counter | SMN2 splice enh | NPC1 promoter act | ELG1 repair inh | ELG1 genotox | Rab9 prom act
CCOc1ccccc1NC(=O)CSC1=Nc2ccccc2C2=NC(CC(=O)NC3CCCCC3)C(=O)N12 (centres undefined) | -15% | 2% | · | · | · | ·
COc1cc2c(cc1OC)C(COc1ccc3c(C)cc(=O)oc3c1)N(C(=O)c1ccccc1F)CC2 (centres undefined) | 1% | 4% | · | · | · | ·
O=C(/C=C/Nc1ccc(Oc2ccccc2)cc1)c1ccco1 | 0.85µM* | · | 0.63µM* | ? | ? | 0.71µM*
CCc1nnc2c(Nc3ccc(N(CC)CC)cc3C)nc3ccccc3n12 | -20% | · | · | · | · | ·
Cc1nc(N2CCN(C)CC2)c2c3c(sc2n1)CCCC3 | -3% | · | 3% | 0% | -21% | 2%
O=C1Nc2ccccc2N(O)N1c1cc(-c2ccccc2Cl)no1 | 6µM* | 3% | ? | ? | -1% | 18%
c1ccc2[nH]c(-c3ccncc3)nc2c1 | ? | · | 15% | ? | 5% | 19%
CCc1nc(Nc2ccccc2)c2oc3ccccc3c2n1 | ? | -30% | -1% | ? | -1% | 0%
Cc1cccc(N(C)S(=O)(=O)c2nnc(NC(=O)C(C)Oc3ccccc3)s2)c1 (centres undefined) | 4.8µM* | · | · | · | · | ·
Cc1ccc(-c2nn(-c3ccccc3)cc2C=O)o1 | 3µM* | 10µM* | 9% | ? | ? | ?
COCC(=O)Nc1cc(C(=O)NCCc2ccccc2)ccc1Cl | ? | 0.63µM* | 1.8µM* | ? | ? | 2µM*
c1ccc(-c2cn3c(n2)SCC3)cc1 | ? | 22% | 17% | ? | 8% | 21%
COC(=O)c1ccc(Cl)c(NC(=O)NC23CC4CC(CC(C4)C2)C3)c1 | -11% | -19% | 3% | 21µM* | -4% | 1%
CCN(c1ccccc1)S(=O)(=O)c1nnc(NC(=O)c2ccccc2OC)s1 | 1.7µM*! | · | -1% | ? | -1% | -3%
c1ccc(-c2nc(-c3ccccc3)c(NC3CCCCC3)o2)cc1 | · | 4% | · | · | · | ·
Cc1coc2cc3oc(=O)c(CCC(=O)NCc4ccc(Cl)cc4)c(C)c3cc12 | -9% | -5% | · | · | · | ·
Cc1ccc(Cl)cc1N1CCN(C(=O)c2cccn2-c2nnc(N3CCCC3)s2)CC1 | 0% | · | · | · | · | ·
O=c1n(Cc2ccc([N+](=O)[O-])cc2)c2ccccc2c2nc(-c3ccccc3)nn12 | -7% | · | · | · | · | ·
Cc1ccc(CNC(=O)c2ccc(N3CCCC3)c(NC(=O)Nc3ccc(F)c(Cl)c3)c2)cc1 | 3% | · | · | · | · | ·
CCOC(=O)N/N=C/c1ccccc1F | ? | ? | 2.5µM* | ? | 28% | 2.8µM*
C=CCn1c(C)cc(C(=O)COc2ncnc3sccc23)c1C | 2.4µM* | 5.6µM* | 0.89µM* | ? | 2.6µM* | 0.79µM*
Clc1ccccc1Cn1cccc1C1=NC(Cc2ccccc2)CO1 (centres undefined) | 5% | -26% | · | · | · | ·
O=C(NNc1nc(-c2ccc(Cl)cc2)cs1)c1ccco1 | 24µM* | 19% | 14% | ? | 1% | 25%
Nc1nc(-c2nc3ccccc3[nH]2)cs1 | 5.4µM* | 16µM* | 1.3µM* | ? | 2.1µM* | 1.1µM*
CCOC(=O)N1CCC(NC(=O)c2cc3c(-c4ccc(OC)c(OC)c4)nn(C)c3s2)CC1 | -1% | ? | 3% | 7.3µM* | -15% | 0%
SMILES | FLuc counter | SMN2 splice enh | NPC1 promoter act | ELG1 repair inh | ELG1 genotox | Rab9 prom act
COc1ccc(-c2nc3ccccn3c2NCc2ccc3c(c2)OCO3)cc1 | 4.8µM* | 14µM* | ? | ? | 14% | ?
O=C(/C=C/c1ccc(Cl)cc1)Nc1cc(S(=O)(=O)N2CCOCC2)ccc1N1CCOCC1 | · | · | · | 26µM* | 1% | ·
O=C(Nc1cnc2ccccn2c1=O)c1ccc(Cl)cc1 | 15µM* | 35µM* | 3.5µM* | ? | ? | 2.2µM*
COc1cc(C(=O)OCCCc2cc3ccccc3c(=O)o2)cc(OC)c1OC | 0% | · | -2% | ? | 0% | -9%
COc1cccc(CC(=O)n2nc(N)c3cc4ccc(OC)cc4nc32)c1 | 2% | -21% | -1% | 9.2µM* | -3% | 4%
CN1/C(=C\C=C2/SC(=S)N(CC(=O)O)C2=O)C(C)(C)c2ccccc21 | 17µM* | -22% | -6% | -14% | -5% | 1%
CCN(CC)CCCNC(=O)c1nn(C)c2c1CSc1ccccc1-2 | -3% | · | · | · | · | ·
C=CCC[C@H](Cc1ccc(F)cc1)C(=O)OC[C@H](Cc1c[nH]c2ccccc12)NC(=O)[C@@H](CC=C)CC(=O)N(CCO)Cc1ccccc1 | · | · | · | 23µM* | -10% | ·
O=C(Cn1nnc(-c2ccc(OCc3ccccc3F)cc2)n1)N1CCOCC1 | 2.7µM* | 13% | ? | ? | ? | ?
CCCC(=O)NC(c1ccccc1OC)c1ccc2cccnc2c1O (centres undefined) | 2% | · | -18% | 4.1µM* | -6% | -49%
O=C(c1ccc(Cl)c(S(=O)(=O)N2CCCC2)c1)N1CCN(c2ccccc2)CC1 | -1% | -33% | -5% | 16µM* | -9% | -22%
CCNC(=S)NNC(=O)c1cc(-c2ccccc2C)nc2ccccc12 | 17µM* | -9% | -7% | -8% | -6% | -4%
CC(=O)c1sc(NC(=O)c2cccc(C)c2)nc1C | 6.7µM* | 14µM* | 3.2µM* | ? | 5.2µM* | 2µM*
CC(C)c1ccc(/C=N/NC(=O)c2ccccc2Cl)cc1 | 24µM* | · | -17% | ? | ? | 1%
COc1ccc(-n2c(=S)[nH]c3sc4c(c3c2=O)CCN(C)C4)cc1 | -3% | · | -4% | 0% | 0% | 0%
O=c1[nH]c(N/N=C\c2ccc(F)cc2)nc2ccccc12 | 4.8µM* | 10µM* | ? | ? | ? | 1.3µM*
CCc1nnc(SCc2nc(-c3cccc(Cl)c3)oc2C)c2cc3sc(C)cc3n12 | -2% | · | · | · | · | ·
Cn1c2ccccc2c(=O)c2ccc(C#CC3(O)CCCCC3)cc21 | 0.38µM* | · | 0.32µM* | ? | ? | 0.32µM*
CCCCCCNC(=O)Nc1ccc(S(=O)(=O)Nc2ccc(CCNC[C@H](O)COc3ccc(O)cc3)cc2)cc1 | · | -1% | · | · | · | ·
